Measurements: PubChem BioAssay (EPA / NIEHS)
Calls of active or inactive are those of the source. Rule for the calls: active = hit-call score of the fitted dose curve at least 0.9, where 1 is the maximum; inactive = score below 0.9.

Test: ATG_TA_CIS: Attagene CIS-FACTORIAL HepG2 Assay for human TA Basal Promoter (AID 2282964)
Conditions: HepG2 Attagene CIS-factorial TA basal promoter reporter; actives raise or lower the signal
Experimental: ATG_CIS is a cell-based, multiplexed-readout assay that uses HepG2, a human liver cell line, with measurements taken at 24 hours after chemical dosing in a 24-well plate.ATG_TA_CIS is one of 52 assay component(s) measured or calculated from the ATG_CIS assay. It is designed to make measurements of mRNA induction, a form of inducible reporter, as detected with fluorescence intensity signals by Reverse transcription polymerase chain reaction (RT-PCR) and Capillary electrophoresis technology.Data from the assay component ATG_TA_CIS was analyzed into 1 assay endpoint. This assay endpoint, ATG_TA_CIS, was analyzed with bidirectional fitting relative to DMSO as the negative control and baseline of activity. Using a type of inducible reporter, measures of mRNA for gain or loss-of-signal activity can be used to understand the background control at the transcription factor-level as they relate to the gene . Furthermore, this assay endpoint can be referred to as a secondary readout, because this assay has produced multiple assay endpoints where this one serves a background control function. To generalize the intended target to other relatable targets, this assay endpoint is annotated to the background measurement intended target family, where the subfamily is internal marker.
Human liver HepG2 cells are transiently transfected with multiple reporter transcription units (MRTUs) in 6-well plates using FuGene 6 reagent (Roche; 3 ml FuGene/1 mg DNA). The MRTU constructs are regulated by a cis-regulating element (promoter). […] A major difference between the CIS and TRANS system is that in CIS activities of endogenous TFs are measured, whereas the TRANS assay evaluates changes in activities of exogenous, chimeric NR-Gal4 proteins. […] At the end of 24 hour incubation, total RNA was isolated using TriZol reagent (Invitrogen). The isolated RNA is then reverse-transcribed using oligo(dT) primer and Mo-MLV reverse transcriptase (Invitrogen) with DNAse I (Ambion) treatment for 30 min. The one-tenth of the produced cDNA was amplified by PCR using Taq DNA polymerase (Invitrogen) and two reporter sequence-specific primers. The PCR products were fluorescently labeled by primer extension with 6-arboxyfluorescein (6-FAM) 5'-labeled reporter sequence-specific primer (2 min at 95 C, 20 s at 68 C and 10 min at 72 C) and these products were digested with 5U of HpaI (New England Biolabs) for 2h at 37 C. The fragments were purified using Qiaquick PCR columns (Qiagen), analyzed on an ABI 3130xL genetic analyzer (Applied Biosystems) with peak positions identified by using a set of X-rhodamine (ROX)-labeled MapMarker1000 molecular weight standards (BioVentures). The raw capillary electrophoresis data was processed using Attagraph software (Attagene).

outcome, inactive:
CCCC(=O)OC(C)(C)Cc1ccccc1
NC(=S)NNC(N)=S
CC(=O)O[C@H]1C[C@@H]2CC[C@@]1(C)C2(C)C
C1=CC2C3C=CC(C3)C2C1 (stereo not given)
Cc1cc(=O)oc2cc(N(C)C)ccc12
CCCC(=O)OCCc1ccccc1
C=CCOC(=O)CCCCCC
CCC(C)c1cc([N+](=O)[O-])cc([N+](=O)[O-])c1OC(=O)OC(C)C (stereo not given)
C=CCN(CC=C)CC=C
Cc1ncc[nH]1
CC1(C)COCN1
CCCC(=O)C(CC)Sc1ccoc1C (stereo not given)
NCCNc1cccc2ccccc12
O=C(c1ccccc1)C(O)c1ccccc1 (stereo not given)
O=CCc1ccccc1
CCCCCC(C=O)=Cc1ccccc1
O=C(Nc1ccc2c(O)c(N=Nc3ccc(N=Nc4ccc(S(=O)(=O)O)cc4)cc3)c(S(=O)(=O)O)cc2c1)c1ccccc1
O=C(O)CCCCCCCCC(=O)O
CCCC(=O)c1ccccc1
CCOC(=O)[C@@H](C)Oc1ccc(Oc2nc3ccc(Cl)cc3o2)cc1
CC(C)(C)c1ccc(C(=O)O)cc1
CS(=O)(=O)OCCCCOS(C)(=O)=O
CCC1(c2ccccc2)C(=O)NCNC1=O
CCC1(C)NC(=O)NC1=O (stereo not given)
CC(=O)O[C@@H]1C[C@@H]2CC[C@@]1(C)C2(C)C
COc1cc([C@@H]2c3cc4c(cc3[C@@H](O[C@@H]3O[C@@H]5CO[C@@H](C)O[C@H]5[C@H](O)[C@H]3O)[C@H]3COC(=O)[C@H]23)OCO4)cc(OC)c1O
COC(=O)c1ccc(OC)cc1
COc1ccccc1N=Nc1c(S(=O)(=O)O)cc2cc(S(=O)(=O)O)cc(NC(C)=O)c2c1O
Nc1ccc(Cl)c([N+](=O)[O-])c1
BrCc1cccc(Oc2ccccc2)c1
CC1(C)O[C@@H]2C[C@H]3[C@@H]4CCC5=CC(=O)C=C[C@]5(C)[C@@]4(F)[C@@H](O)C[C@]3(C)[C@]2(C(=O)CO)O1
COc1ccc(CCN2CCC(Nc3nc4ccccc4n3Cc3ccc(F)cc3)CC2)cc1
CC(C)CCCCCCCCCCCCCCC(=O)O
COC(=O)C=C(C)CCC=C(C)C
CC1CCC(C(C)C)C(O)C1 (stereo not given)
CCCCOC(=O)CCCCCCCC(=O)OCCCC
C#CC(C)N(C)C(=O)Nc1ccc(Cl)cc1 (stereo not given)
CC(=O)c1ccccn1

AC50, active:
CCOC(=O)C(C#N)=C(c1ccccc1)c1ccccc1 23.5 µM
CCc1cc(Cc2cc(CC)cc(C(C)(C)C)c2O)c(O)c(C(C)(C)C)c1 11.1 µM
